Where “and” joins values, the source holds several entries; their conditions need not be identical. Identical values can stand only once. Out of some 5,500 compounds screened, about 2,000 (36%) were called active. Roughly 18% stayed inconclusive and do not appear here. No stated cut-off is given here; in the data, active means normalized growth mostly below about 0.91 (no sharp cut-off); inconclusive means no clear call, values can overlap the other calls; inactive means mostly above about 0.92. The list shows a part of the results.
Experiment: chemical genetic growth profiling, strain panel (AID 1159580);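 further: tested at 20 µM; growth read once vehicle control cultures reached saturation at 30 °C; 1 = growth at the plate median or of vehicle wells; lower values mean less growth of the strain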
Conditions: growth OD

Measured: normalized growth

O=c1c(O)cc([C@H]2Oc3cc(O)cc(O)c3C[C@H]2O)cc2c([C@H]3Oc4cc(O)cc(O)c4C[C@H]3O)cc(O)c(O)c12
inactive: S. cerevisiae deletion strains, locus YAL013W, strain DEP1, active compounds read low 1.01 | S. cerevisiae deletion strains, locus YAL021C, strain ccr4, active compounds read low 1.01 | S. cerevisiae deletion strains, locus YAL026C, strain drs2, active compounds read low 1.04 | S. cerevisiae deletion strains, locus YAL030W, strain snc1, active compounds read low 1.04 | S. cerevisiae deletion strains, locus YBL061C, strain skt5, active compounds read low 1.03 | S. cerevisiae deletion strains, locus YBR009C, strain hhf1, active compounds read low 1.04 | S. cerevisiae deletion strains, locus YBR021W, strain FUR4, active compounds read low 1.01 | S. cerevisiae deletion strains, locus YBR023C, strain chs3, active compounds read low 1.02 | S. cerevisiae deletion strains, locus YBR171W, strain sec66, active compounds read low 1.06 | S. cerevisiae deletion strains, locus YBR229C, strain ROT2, active compounds read low 0.998 | S. cerevisiae deletion strains, locus YBR231C, strain swc5, active compounds read low 1.02 | S. cerevisiae deletion strains, locus YBR279W, strain paf1, active compounds read low 1.02 | S. cerevisiae deletion strains, locus YCL011C, strain gbp2, active compounds read low 1.04 | S. cerevisiae deletion strains, locus YCL016C, strain dcc1, active compounds read low 1.02 | S. cerevisiae deletion strains, locus YCL029C, strain bik1, active compounds read low 0.998 | S. cerevisiae deletion strains, locus YCL069W, strain vba3, active compounds read low 1.03 | S. cerevisiae deletion strains, locus YCR088W, strain abp1, active compounds read low 1.04 | S. cerevisiae deletion strains, locus YDL005C, strain med2, active compounds read low 1.05 | S. cerevisiae deletion strains, locus YDL035C, strain GPR1, active compounds read low 1.03 | S. cerevisiae deletion strains, locus YDL040C, strain nat1, active compounds read low 1.04 | S. cerevisiae deletion strains, locus YDL074C, strain BRE1, active compounds read low 1.04 | S. cerevisiae deletion strains, locus YDL101C, strain DUN1, active compounds read low 1.02 | S. cerevisiae deletion strains, locus YDL185W, strain tfp1, active compounds read low 1.01 | S. cerevisiae deletion strains, locus YDL192W, strain arf1, active compounds read low 1 | S. cerevisiae deletion strains, locus YDR001C, strain nth1, active compounds read low 1.03 | S. cerevisiae deletion strains, locus YDR069C, strain doa4, active compounds read low 0.995 | S. cerevisiae deletion strains, locus YDR101C, strain arx1, active compounds read low 1.02 | S. cerevisiae deletion strains, locus YDR137W, strain rgp1, active compounds read low 1.03 | S. cerevisiae deletion strains, locus YDR159W, strain sac3, active compounds read low 1.1 | S. cerevisiae deletion strains, locus YDR162C, strain NBP2, active compounds read low 1.03 | S. cerevisiae deletion strains, locus YDR195W, strain ref2 1.04 | S. cerevisiae deletion strains, locus YDR297W, strain sur2, active compounds read low 1.02 | S. cerevisiae deletion strains, locus YDR318W, strain mcm21, active compounds read low 1.02 | S. cerevisiae deletion strains, locus YDR334W, strain swr1, active compounds read low 1.03 | S. cerevisiae deletion strains, locus YDR335W, strain msn5, active compounds read low 1.02 | S. cerevisiae deletion strains, locus YDR388W, active compounds read low 0.995 | S. cerevisiae deletion strains, locus YDR392W, strain spt3, active compounds read low 1.03 | S. cerevisiae deletion strains, locus YDR502C, strain sam2, active compounds read low 1.03 | S. cerevisiae deletion strains, locus YEL003W, strain gim4, active compounds read low 1.03 | S. cerevisiae deletion strains, locus YEL037C, strain rad23, active compounds read low 1.02 | S. cerevisiae deletion strains, locus YEL061C, strain CIN8 (second series), active compounds read low 1.04 | S. cerevisiae deletion strains, locus YEL061C, strain CIN8, active compounds read low 1.01 | S. cerevisiae deletion strains, locus YER015W, strain faa2, active compounds read low 1.01 | S. cerevisiae deletion strains, locus YER016W, strain bim1, active compounds read low 1.04 | S. cerevisiae deletion strains, locus YER110C, active compounds read low 1.03 | S. cerevisiae deletion strains, locus YER111C, strain swi4, active compounds read low 1.01 | S. cerevisiae deletion strains, locus YER155C, strain BEM2 (second series), active compounds read low 1.08 | S. cerevisiae deletion strains, locus YER155C, strain BEM2, active compounds read low 1.05 | S. cerevisiae deletion strains, locus YER167W, strain BCK2, active compounds read low 1.02 | S. cerevisiae deletion strains, locus YFR010W, strain ubp6, active compounds read low 1.03 | S. cerevisiae deletion strains, locus YGL078C, strain dbp3, active compounds read low 1.01 | S. cerevisiae deletion strains, locus YGL086W, strain mad1, active compounds read low 1.02 | S. cerevisiae deletion strains, locus YGL167C, strain pmr1, active compounds read low 1.03 | S. cerevisiae deletion strains, locus YGL173C, strain kem1, active compounds read low 1.03 | S. cerevisiae deletion strains, locus YGL227W, strain vid30, active compounds read low 1.05 | S. cerevisiae deletion strains, locus YGL240W, strain doc1, active compounds read low 1.06 | S. cerevisiae deletion strains, locus YGL248W, strain PDE1, active compounds read low 0.998 | S. cerevisiae deletion strains, locus YGL253W, strain hxk2, active compounds read low 1.05 | S. cerevisiae deletion strains, locus YGR135W, strain pre9, active compounds read low 1.01 | S. cerevisiae deletion strains, locus YGR252W, strain gcn5, active compounds read low 1.01 | S. cerevisiae deletion strains, locus YHR013C, strain ard1, active compounds read low 1.05 | S. cerevisiae deletion strains, locus YHR027C, strain rpn1, active compounds read low 1.02 | S. cerevisiae deletion strains, locus YHR030C, strain SLT2, active compounds read low 0.985 | S. cerevisiae deletion strains, locus YHR079C, strain IRE1 (second series), active compounds read low 1.02 | S. cerevisiae deletion strains, locus YHR079C, strain IRE1, active compounds read low 0.999 | S. cerevisiae deletion strains, locus YHR094C, strain hxt1, active compounds read low 1.02 | S. cerevisiae deletion strains, locus YHR129C, strain ARP1, active compounds read low 1.01 | S. cerevisiae deletion strains, locus YHR142W, strain chs7, active compounds read low 1.05 | S. cerevisiae deletion strains, locus YHR200W, strain rpn10, active compounds read low 0.994 | S. cerevisiae deletion strains, locus YIL066C, strain RNR3, active compounds read low 1.02 | S. cerevisiae deletion strains, locus YIL073C, strain SPO22, active compounds read low 1.1 | S. cerevisiae deletion strains, locus YIL125W, strain kgd1, active compounds read low 1.02 | S. cerevisiae deletion strains, locus YIR030C, strain dcg1, active compounds read low 1.01 | S. cerevisiae deletion strains, locus YJL092W, strain hpr5, active compounds read low 1.03 | S. cerevisiae deletion strains, locus YJL095W, strain BCK1 (second series), active compounds read low 1.02 | S. cerevisiae deletion strains, locus YJL095W, strain BCK1, active compounds read low 0.995 and 1.01 | S. cerevisiae deletion strains, locus YJL115W, strain asf1, active compounds read low 1.05 | S. cerevisiae deletion strains, locus YJL134W, strain LCB3, active compounds read low 1.02 | S. cerevisiae deletion strains, locus YJL154C, strain vps35, active compounds read low 1.04 | S. cerevisiae deletion strains, locus YJL164C, strain tpk1, active compounds read low 1.01 | S. cerevisiae deletion strains, locus YJL166W, strain qcr8, active compounds read low 1.05 | S. cerevisiae deletion strains, locus YJL168C, strain set2, active compounds read low 1.02 | S. cerevisiae deletion strains, locus YJL187C, strain SWE1 (second series), active compounds read low 0.997 | S. cerevisiae deletion strains, locus YJR043C, strain POL32, active compounds read low 1.03 | S. cerevisiae deletion strains, locus YJR066W, strain TOR1, active compounds read low 0.921 | S. cerevisiae deletion strains, locus YKL009W, strain mrt4, active compounds read low 1.09 | S. cerevisiae deletion strains, locus YKL068W, active compounds read low 1.01 | S. cerevisiae deletion strains, locus YKL160W, strain elf1, active compounds read low 1.01 | S. cerevisiae deletion strains, locus YKL190W, strain CNB1, active compounds read low 1.02 | S. cerevisiae deletion strains, locus YKR001C, strain vps1, active compounds read low 1.02 | S. cerevisiae deletion strains, locus YKR026C, strain gcn3, active compounds read low 0.987 | S. cerevisiae deletion strains, locus YKR091W, strain srl3, active compounds read low 1.03 | S. cerevisiae deletion strains, locus YLL001W, strain dnm1, active compounds read low 1.03 | S. cerevisiae deletion strains, locus YLL026W, active compounds read low 1.04 | S. cerevisiae deletion strains, locus YLL041C, strain sdh2, active compounds read low 1.03 | S. cerevisiae deletion strains, locus YLR027C, strain aat2, active compounds read low 1.02 | S. cerevisiae deletion strains, locus YLR039C, strain RIC1, active compounds read low 1.15 | S. cerevisiae deletion strains, locus YLR058C, strain SHM2, active compounds read low 1 | S. cerevisiae deletion strains, locus YLR102C, strain apc9, active compounds read low 1.02 | S. cerevisiae deletion strains, locus YLR113W, strain HOG1, active compounds read low 1.03 | S. cerevisiae deletion strains, locus YLR221C, strain rsa3, active compounds read low 1.03 | S. cerevisiae deletion strains, locus YLR258W, strain gsy2, active compounds read low 1.02 | S. cerevisiae deletion strains, locus YLR262C, strain YPT6 (second series), active compounds read low 1.06 | S. cerevisiae deletion strains, locus YLR262C, strain YPT6, active compounds read low 1.19 | S. cerevisiae deletion strains, locus YLR268W, strain sec22, active compounds read low 1.03 | S. cerevisiae deletion strains, locus YLR320W, strain mms22, active compounds read low 1.07 | S. cerevisiae deletion strains, locus YLR342W, strain FKS1 (second series), active compounds read low 1.01 | S. cerevisiae deletion strains, locus YLR342W, strain FKS1, active compounds read low 1.01 | S. cerevisiae deletion strains, locus YLR357W, strain rsc2, active compounds read low 0.989 | S. cerevisiae deletion strains, locus YLR370C, strain arc18, active compounds read low 1.01 | S. cerevisiae deletion strains, locus YLR371W, strain rom2, active compounds read low 0.977 | S. cerevisiae deletion strains, locus YLR384C, strain iki3, active compounds read low 1.03 | S. cerevisiae deletion strains, locus YLR418C, strain cdc73, active compounds read low 1.03 | S. cerevisiae deletion strains, locus YML016C, strain PPZ1, active compounds read low 1 | S. cerevisiae deletion strains, locus YML032C, strain rad52, active compounds read low 1.02 | S. cerevisiae deletion strains, locus YML120C, strain ndi1, active compounds read low 1.03 | S. cerevisiae deletion strains, locus YML124C, strain tub3, active compounds read low 1.02 | S. cerevisiae deletion strains, locus YMR058W, strain fet3, active compounds read low 0.955 | S. cerevisiae deletion strains, locus YMR078C, strain ctf18, active compounds read low 1.02 | S. cerevisiae deletion strains, locus YMR125W, strain sto1, active compounds read low 1.03 | S. cerevisiae deletion strains, locus YMR129W, active compounds read low 1.04 | S. cerevisiae deletion strains, locus YMR205C, strain PFK2, active compounds read low 1.09 | S. cerevisiae deletion strains, locus YMR223W, strain ubp8, active compounds read low 1 | S. cerevisiae deletion strains, locus YMR231W, strain pep5, active compounds read low 1.02 | S. cerevisiae deletion strains, locus YMR263W, strain SAP30, active compounds read low 1.03 | S. cerevisiae deletion strains, locus YMR307W, strain GAS1, active compounds read low 0.915 | S. cerevisiae deletion strains, locus YNL067W, strain RPL9B, active compounds read low 1.02 | S. cerevisiae deletion strains, locus YNL071W, strain lat1, active compounds read low 1.05 | S. cerevisiae deletion strains, locus YNL183C, strain NPR1, active compounds read low 0.95 | S. cerevisiae deletion strains, locus YNL209W, strain ssb2, active compounds read low 0.996 | S. cerevisiae deletion strains, locus YNL233W, strain BNI4, active compounds read low 1.04 | S. cerevisiae deletion strains, locus YNL248C, strain rpa49, active compounds read low 0.999 | S. cerevisiae deletion strains, locus YNL250W, strain rad50, active compounds read low 1.05 | S. cerevisiae deletion strains, locus YNL271C, strain bni1, active compounds read low 1 | S. cerevisiae deletion strains, locus YNL298W, strain CLA4, active compounds read low 1.02 | S. cerevisiae deletion strains, locus YNL307C, strain MCK1, active compounds read low 1.02 | S. cerevisiae deletion strains, locus YNL322C, strain KRE1 (second series), active compounds read low 1.07 | S. cerevisiae deletion strains, locus YNL322C, strain KRE1, active compounds read low 1.01 | S. cerevisiae deletion strains, locus YNR049C, strain mso1, active compounds read low 1.04 | S. cerevisiae deletion strains, locus YNR052C, strain pop2, active compounds read low 0.963 | S. cerevisiae deletion strains, locus YOL006C, strain TOP1, active compounds read low 1.03 | S. cerevisiae deletion strains, locus YOL012C, strain htz1 1.21 | S. cerevisiae deletion strains, locus YOL147C, strain pex11, active compounds read low 1.01 | S. cerevisiae deletion strains, locus YOR001W, strain rrp6, active compounds read low 1.03 | S. cerevisiae deletion strains, locus YOR061W, strain CKA2, active compounds read low 1.02 | S. cerevisiae deletion strains, locus YOR069W, strain VPS5, active compounds read low 1 | S. cerevisiae deletion strains, locus YOR070C, strain gyp1, active compounds read low 1.01 | S. cerevisiae deletion strains, locus YOR080W, strain dia2, active compounds read low 1.06 | S. cerevisiae deletion strains, locus YOR083W, strain WHI5, active compounds read low 1.01 | S. cerevisiae deletion strains, locus YOR106W, strain vam3, active compounds read low 1.04 | S. cerevisiae deletion strains, locus YOR136W, strain idh2, active compounds read low 1.02 | S. cerevisiae deletion strains, locus YOR144C, strain elg1, active compounds read low 1.02 | S. cerevisiae deletion strains, locus YOR184W, strain ser1, active compounds read low 1.06 | S. cerevisiae deletion strains, locus YOR231W, strain MKK1, active compounds read low 1.01 | S. cerevisiae deletion strains, locus YOR265W, strain rbl2, active compounds read low 1.03 | S. cerevisiae deletion strains, locus YOR270C, strain vph1, active compounds read low 1.14 | S. cerevisiae deletion strains, locus YOR290C, strain snf2, active compounds read low 1.01 | S. cerevisiae deletion strains, locus YOR316C, strain cot1, active compounds read low 1.01 | S. cerevisiae deletion strains, locus YPL051W, strain arl3, active compounds read low 1.02 | S. cerevisiae deletion strains, locus YPL078C, strain atp4, active compounds read low 1.01 | S. cerevisiae deletion strains, locus YPL106C, strain sse1, active compounds read low 1 | S. cerevisiae deletion strains, locus YPL240C, strain hsp82, active compounds read low 1.04 | S. cerevisiae deletion strains, locus YPL256C, strain CLN2, active compounds read low 0.992 | S. cerevisiae deletion strains, locus YPR119W, strain clb2, active compounds read low 1.03 | S. cerevisiae deletion strains, locus YPR141C, strain kar3, active compounds read low 0.993 | S. cerevisiae deletion strains, locus YPR163C, strain tif3, active compounds read low 1.01 | S. cerevisiae deletion strains, locus YPR167C, strain met16, active compounds read low 1.02 | S. cerevisiae deletion strains, strain wtn01, active compounds read low 1.03 | S. cerevisiae strains, strain wild type, active compounds read low 0.998
active: S. cerevisiae deletion strains, locus YJL129C, strain trk1, active compounds read low 1.14 [resistant]
